Here are results for 11 molecules from PubChem BioAssay (Tox21).

Test [1] can be described thus: qHTS RealTime-Glo MT Cell Viability Assay in HEK293 cells - 0 hour (AID 1224880). Further: top concentration of the series differs between compounds; nearly all actives have a fitted effect of over 45% in size. A digest of the protocol: (§1)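 Luminescence, which tracks viable cell number through reduction of the prosubstrate to a NanoLuc substrate, was read over continuous 37 C culture. Cells (600/well) were premixed with reagent and rested 5 h before 23 nL of compound in DMSO was pinned.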
(In qHTS, concentration-response curves come from the screen itself.)

Test [2] in a line: A CellTox Green Cytotoxicity Assay to monitor cytotoxicity in HepG2 cells - 0 hour (AID 1224882). Further: nearly all actives have a fitted effect of over 35% in size. A digest of the protocol:
(§2)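 Real-time cytotoxicity: fluorescence of a cell-impermeant cyanine dye binding DNA of dead HepG2 cells, measured repeatedly (0–40 h) during compound exposure at 37 C. Cells seeded 600/well with reagent, dosed after 5 h.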

Test [3] is described as follows: A CellTox Green Cytotoxicity Assay to monitor cytotoxicity in HEK293 cells - 8 hour (AID 1224884). Further: nearly all actives have a fitted effect of over 35% in size. Summed up: (§3)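 Fluorescence from a DNA-binding dye excluded by viable cells was measured repeatedly in the same HEK293 wells (600 cells/well) during continuous compound exposure at 37 C. Each assay gives one read point: 0, 8, 16, 24, 32 or 40 h.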
Test [4] can be described thus: qHTS RealTime-Glo MT Cell Viability Assay in HepG2 cells - 16 hour (AID 1224885). Further: nearly all actives have a fitted effect of over 50% in size. Summed up: (§4)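 qHTS, HepG2, 600 cells/well, RealTime-Glo (NanoLuc + prosubstrate) added with cells; 5 h preincubation; DMSO compound addition; 37 C; luminescence at 0/8/16/24/32/40 h.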
Test [5] can be described thus: qHTS RealTime-Glo MT Cell Viability Assay in HEK293 cells - 24 hour (AID 1224886). Further: nearly all actives have a fitted effect of over 50% in size. Further: potency means the concentration at half of the fitted maximal effect. Summed up:
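Assay medium contained NanoLuc luciferase plus cell-permeant prosubstrate, added with HEK293 cells at 600 cells/well. After 5 h at 37 C/5% CO2 compounds were added; plates stayed at 37 C for 40 h with serial luminescence reads.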

Test [6] is described as follows: A CellTox Green Cytotoxicity Assay to monitor cytotoxicity in HEK293 cells - 16 hour (AID 1224888). Further: nearly all actives have a fitted effect of over 35% in size. A digest of the protocol:
as §3

Test [7] in a line: qHTS RealTime-Glo MT Cell Viability Assay in HepG2 cells - 0 hour (AID 1224889). Further: nearly all actives have a fitted effect of over 50% in size. Summed up:
as §4

Test [8] in a line: A CellTox Green Cytotoxicity Assay to monitor cytotoxicity in HepG2 cells - 8 hour (AID 1224890). Further: nearly all actives have a fitted effect of over 45% in size. Summed up:
as §2

The nature of test [9]: qHTS assay to identify small molecule antagonists of the estrogen receptor alpha (ER-alpha) signaling pathway using the BG1 cell line in the presence of 0.1 nM 17-beta-estradiol - cell viability counter screen (AID 1259241). Further: nearly all actives have a fitted effect of over 40% in size. Further: potency means the concentration at half of the fitted maximal effect. A digest of the protocol: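 Cells were plated and left 24 hr, compounds in DMSO were pinned in, 17beta-estradiol was added to 0.1 nM final, and after 22 hr CellTiter-Fluor reagent was added for 30 min before fluorescence was read.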

Test [10] is described as follows: qHTS assay to identify small molecule antagonists of the androgen receptor (AR) signaling pathway using the MDA cell line in the presence of 0.5 nM R1881 - cell viability counter screen (AID 1259242). Further: nearly all actives have a fitted effect of over 45% in size. Further: potency means the concentration at half of the fitted maximal effect. A digest of the protocol:
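Live-cell protease activity was measured by CellTiter-Fluor fluorescence after 30 min. Before that, MDA-kb2 MMTV-luciferase cells had 16 hr at 37C without CO2, exposed to test compounds and 0.5 nM R1881 final.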

Test [11] addresses Estrogen receptor (Homo sapiens) (UniProt P03372). The experiment in a line: qHTS assay to identify small molecule antagonists of the estrogen receptor alpha (ER-alpha) signaling pathway using the BG1 cell line in the presence of 0.1 nM 17-beta-estradiol (AID 1259244). Further: nearly all actives have a fitted effect of over 50% in size. A digest of the protocol:
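Luciferase luminescence (ONE-Glo, 30 min at room temperature) was read after 22 hr at 37C exposure to compounds plus 17beta-estradiol at 0.1 nM final. Cells were VM7Luc4E2 with endogenous ER-alpha and an ERE-driven luciferase, pre-cultured 5 days in hormone-depleted medium.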

Test [12] can be described thus: qHTS assay to identify small molecule HDAC inhibitors (AID 1259364). Further: top concentration of the series differs between compounds; nearly all actives have a fitted effect of over 45% in size. Summed up: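 Luminescence read after 30 min room-temperature HDAC-Glo incubation measures cellular class I/II HDAC activity. Compounds were applied for 2 hr at 37 C to HCT-116 wild-type cells seeded the day before.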
Test [13] is described as follows: qHTS assay to identify small molecule HDAC inhibitors - cell viability counter screen (AID 1259365). Summed up: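 Counter screen in wild-type HCT-116 cells: compounds dissolved in DMSO are pin-transferred onto overnight-plated cells and left 2hr at 37C. ATP-based CellTiter-Glo luminescence then measures viable cells.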
The nature of test [14]: qHTS assay to identify small molecule agonists of the sonic hedgehog signaling (Shh) pathway - cell viability counter screen (AID 1259366). Further: nearly all actives have a fitted effect of over 50% in size. Further: potency means the concentration at half of the fitted maximal effect. A digest of the protocol:
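Cells are plated at 2,000 per well and left 4hr at 37C, 5% CO2 before compound addition. After 23hr of treatment, CellTiter-Fluor reagent is added for 1hr at 37C and fluorescence is measured.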

A short description of test [15]: qHTS assay to identify small molecule antagonists of the sonic hedgehog signaling (Shh) pathway - cell viability counter screen (AID 1259367). Further: nearly all actives have a fitted effect of over 55% in size. Further: potency means the concentration at half of the fitted maximal effect. Summed up: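 Conditioned medium drove Shh signaling in 3T3 Gli1-Luc cells exposed to compounds at 37C and 5% CO2. Viability was determined from CellTiter-Fluor fluorescence, with reagent incubated 1 hr after 23 hr of treatment.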

Test [16] in a line: A CellTox Green Cytotoxicity Assay to monitor cytotoxicity in HepG2 cells - 32 hour (AID 1224883). Further: nearly all actives have a fitted effect of over 50% in size. Further: potency means the concentration at half of the fitted maximal effect. A digest of the protocol: as §2
Test [17] in a line: qHTS RealTime-Glo MT Cell Viability Assay in HEK293 cells - 8 hour (AID 1224887). Further: nearly all actives have a fitted effect of over 50% in size. Further: potency means the concentration at half of the fitted maximal effect. Summed up:
as §1

A short description of test [18]: qHTS assay to identify small molecule phospholipidosis (PLD) inducers (AID 1259344; active means well fitted curve in the direction sought with a large enough effect; an effect the other way counts as inactive or inconclusive). Summed up:
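After 4 h attachment on collagen I, HepG2 cells were dosed with compound alongside LipidTOX Red, kept 24 h at 37 C, fixed, and imaged for lamellar phospholipid pits.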

Test [19] is described as follows: A CellTox Green Cytotoxicity Assay to monitor cytotoxicity in HEK293 cells - 32 hour (AID 1224881). Further: nearly all actives have a fitted effect of over 40% in size. A digest of the protocol: as §3
For test [20], the target named is Androgen receptor (Homo sapiens) (UniProt P10275). As to the kind of experiment: qHTS assay to identify small molecule antagonists of the androgen receptor (AR) signaling pathway using the MDA cell line in the presence of 0.5 nM R1881 (AID 1259243). Further: nearly all actives have a fitted effect of over 50% in size. A digest of the protocol:
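Luminescent reporter readout (ONE-Glo, 30 min, room temperature) after 16 hr co-treatment of MDA-kb2 cells with test compounds and 0.5 nM R1881 final, at 37C without CO2. The MMTV-driven luciferase responds to both AR and GR.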

A number with no mark means an inactive call. Results filed as inconclusive are left out. Activity calls are given as the source filed them. Unless noted, the call rests on the fitted dose curve; in most records, active means well fitted curve in the direction sought with a large enough effect in the repeat runs; inconclusive means weak or mixed curves; inactive means no such curve, though single readings can be large; an effect the other way counts as inactive or inconclusive.

Sequence of Estrogen receptor (Homo sapiens) (P03372 whole entry, looked up): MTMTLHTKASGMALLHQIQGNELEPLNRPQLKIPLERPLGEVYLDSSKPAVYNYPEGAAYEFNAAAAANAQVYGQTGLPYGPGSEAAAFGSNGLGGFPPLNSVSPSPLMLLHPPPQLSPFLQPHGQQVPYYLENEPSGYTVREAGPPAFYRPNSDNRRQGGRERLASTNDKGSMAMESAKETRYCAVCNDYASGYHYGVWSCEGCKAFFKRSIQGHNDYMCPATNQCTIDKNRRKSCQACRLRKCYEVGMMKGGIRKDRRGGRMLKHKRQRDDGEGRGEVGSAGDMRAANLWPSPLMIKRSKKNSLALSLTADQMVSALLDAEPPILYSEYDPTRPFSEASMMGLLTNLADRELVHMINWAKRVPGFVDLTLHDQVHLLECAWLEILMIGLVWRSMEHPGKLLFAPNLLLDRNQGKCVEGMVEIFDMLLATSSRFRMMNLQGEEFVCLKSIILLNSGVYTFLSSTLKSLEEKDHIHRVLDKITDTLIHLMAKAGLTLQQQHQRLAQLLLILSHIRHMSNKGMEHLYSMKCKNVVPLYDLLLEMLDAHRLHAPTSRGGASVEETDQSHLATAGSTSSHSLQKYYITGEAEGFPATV
Sequence of Androgen receptor (Homo sapiens) (P10275 whole entry, looked up): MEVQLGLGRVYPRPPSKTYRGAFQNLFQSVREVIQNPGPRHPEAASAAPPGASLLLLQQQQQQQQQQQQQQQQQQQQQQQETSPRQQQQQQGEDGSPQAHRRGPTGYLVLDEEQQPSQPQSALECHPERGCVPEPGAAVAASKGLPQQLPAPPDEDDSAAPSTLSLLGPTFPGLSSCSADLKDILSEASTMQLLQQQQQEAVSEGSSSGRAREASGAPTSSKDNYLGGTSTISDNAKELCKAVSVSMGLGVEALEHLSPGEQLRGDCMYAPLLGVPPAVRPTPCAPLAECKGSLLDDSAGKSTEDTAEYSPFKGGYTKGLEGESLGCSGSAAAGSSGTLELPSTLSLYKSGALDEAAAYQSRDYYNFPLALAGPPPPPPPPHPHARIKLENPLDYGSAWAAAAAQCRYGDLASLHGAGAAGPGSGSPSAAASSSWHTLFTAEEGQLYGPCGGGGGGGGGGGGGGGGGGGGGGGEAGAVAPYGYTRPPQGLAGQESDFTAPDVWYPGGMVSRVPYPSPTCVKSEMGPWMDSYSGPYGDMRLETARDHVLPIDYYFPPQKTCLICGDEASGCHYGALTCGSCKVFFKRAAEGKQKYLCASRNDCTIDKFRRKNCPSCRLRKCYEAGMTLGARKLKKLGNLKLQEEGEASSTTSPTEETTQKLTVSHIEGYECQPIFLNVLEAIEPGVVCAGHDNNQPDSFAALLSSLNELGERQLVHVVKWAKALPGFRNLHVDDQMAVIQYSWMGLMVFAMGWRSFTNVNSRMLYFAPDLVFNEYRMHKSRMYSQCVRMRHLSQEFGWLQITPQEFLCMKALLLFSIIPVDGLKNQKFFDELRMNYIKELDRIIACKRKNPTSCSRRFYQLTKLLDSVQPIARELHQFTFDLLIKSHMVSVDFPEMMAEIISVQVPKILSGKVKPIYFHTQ

Regarding `CC1C(C)(C)C2=C(C(=O)CCC2)C1(C)C` (stereo not given), the Potency entry in [1], in test [2], in test [3], in [4], in test [5] and in test [6] was “inactive” throughout. The Potency entry in test [7], in test [8], in test [9], in [10], in test [11] and in [12] was “inactive” throughout. In addition, the Potency entry in test [13], in [14] and in [15] was “inactive” throughout.

`CO[C@@H]1[C@@H](OC)[C@H](C)[C@@](O)(CC(=O)O)O[C@H]1[C@H](C)[C@H]1O[C@@]2(CC[C@@](C)([C@H]3CC[C@@](C)([C@@H]4O[C@@H]([C@H]5O[C@](C)(O)[C@H](C)C[C@@H]5C)C[C@@H]4OC4C[C@H](OC)[C@@H](OC)[C@H](C)O4)O3)O2)C[C@H](O)[C@H]1C` (stereo not given in full): the Potency result in [1], in test [3], in test [6], in test [7], in test [18] and in [13] was “inactive” throughout. Moreover, the Potency in [16] is 9.52 µM (active); in test [5], 3.38 µM (active); in test [17], 8.49 µM (active); in [9], 3.35 µM (active); in [10], 1.68 µM (active); in [14], 4.22 µM (active). For the same molecule, in [15], the Potency is 3.76 µM (active).

Regarding `CC(CN(CCN(CC(C)OCCO)CC(C)OCCO)CC(C)OCCO)OCCO` (stereo not given), the Potency result in test [1], in test [2], in [3], in test [4], in test [6] and in test [7] was “inactive” throughout. For the same molecule, the Potency result in test [8], in test [9], in test [12], in [13] and in test [14] was “inactive” throughout. Besides, the Potency in test [5] is 23.7 µM (active).

Consider `CCCCCCCC/C=C/C(=O)O`, for which the Potency entry in test [1], in test [19], in test [3], in [4], in [5] and in [17] was “inactive” in each case. Also, the Potency entry in [6], in test [7], in test [8], in [9], in [10] and in test [12] was “inactive” each time. Further, the Potency entry in test [13], in [14] and in test [15] was “inactive” throughout.

Consider `COc1cc(NCc2ccc3nc(N)nc(N)c3c2C)cc(OC)c1OC`, for which the Potency entry in [1], in test [19], in test [16], in [3], in test [4] and in test [6] was “inactive” throughout. Moreover, the Potency entry in test [7], in test [8], in test [10], in test [18], in test [12] and in [13] was “inactive” throughout. Moreover, the Potency in test [14] was 15 µM (active).

`CC(C)COC(=O)c1ccc(O)cc1`: the Potency entry in test [1], in test [2], in [3], in test [4], in test [7] and in [8] was “inactive” throughout. For the same molecule, the Potency result in [9], in test [10], in [13] and in [14] was “inactive” each time.

Consider `CC1=C2[C@@H]([C@H](C)CC[C@H]2/C=C(\C)C(=O)O)[C@H](O)C1`, for which the Potency result in test [1], in test [19], in test [3], in test [4], in test [5] and in test [6] was “inactive” each time. The Potency result in [7], in [8], in [9], in test [10], in test [12] and in [13] was “inactive” each time. In addition, in test [14], the Potency result is “inactive”.

Regarding `CC1=CC[C@@]23C[C@@H]1C(C)(C)[C@@H]2CC[C@H]3C`, the Potency entry in test [19], in [2], in test [3], in test [4], in [5] and in test [17] was “inactive” throughout. In addition, the Potency result in test [6], in test [8], in test [9], in test [10], in test [13] and in [14] was “inactive” throughout. Moreover, the Potency result in test [15] is “inactive”.

`COc1ccc(C(=O)NCc2ccc(OCCN(C)C)cc2)cc1OC`: the Potency entry in test [1], in test [19], in test [16], in [3], in test [4] and in test [17] was “inactive” each time. Also, the Potency result in test [6], in [7], in test [8], in test [9], in test [10] and in test [18] was “inactive” throughout. In addition, the Potency result in test [13], in test [14] and in [15] was “inactive” in each case.

For `Cc1cc(CCC(=O)OCCOCCOCCOC(=O)CCc2cc(C)c(O)c(C(C)(C)C)c2)cc(C(C)(C)C)c1O`, the Potency result in [1], in test [19], in [3], in test [4], in test [6] and in [7] was “inactive” in each case. Besides, the Potency entry in test [8], in [9], in test [10], in test [12], in test [13] and in [14] was “inactive” in each case. In addition, the Potency result in [15] is “inactive”. Further, the Potency in test [17] was 33.8 µM (active).

For `C=Cc1ccc(OC(C)=O)cc1`, the Potency result in test [1], in [19], in test [16], in test [3], in test [4] and in test [17] was “inactive” each time. In addition, the Potency result in test [6], in test [7], in test [8], in test [9], in test [10] and in [20] was “inactive” throughout. The Potency result in test [11], in test [12], in test [13], in test [14] and in test [15] was “inactive” in each case.
